# Measurements reported in ChEMBL document CHEMBL1961873, “Compounds: GSK PKIS; Assays: Nanosyn kinase panel” (2012).
# Tests used:
# [1] = target: T1, Tyrosine-protein kinase ITK/TSK (Homo sapiens) (UniProt Q08881); details: at 1 µM;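 note: values are mean percent inhibition of ITK from the GSK PKIS screen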
# T1 sequence (whole entry): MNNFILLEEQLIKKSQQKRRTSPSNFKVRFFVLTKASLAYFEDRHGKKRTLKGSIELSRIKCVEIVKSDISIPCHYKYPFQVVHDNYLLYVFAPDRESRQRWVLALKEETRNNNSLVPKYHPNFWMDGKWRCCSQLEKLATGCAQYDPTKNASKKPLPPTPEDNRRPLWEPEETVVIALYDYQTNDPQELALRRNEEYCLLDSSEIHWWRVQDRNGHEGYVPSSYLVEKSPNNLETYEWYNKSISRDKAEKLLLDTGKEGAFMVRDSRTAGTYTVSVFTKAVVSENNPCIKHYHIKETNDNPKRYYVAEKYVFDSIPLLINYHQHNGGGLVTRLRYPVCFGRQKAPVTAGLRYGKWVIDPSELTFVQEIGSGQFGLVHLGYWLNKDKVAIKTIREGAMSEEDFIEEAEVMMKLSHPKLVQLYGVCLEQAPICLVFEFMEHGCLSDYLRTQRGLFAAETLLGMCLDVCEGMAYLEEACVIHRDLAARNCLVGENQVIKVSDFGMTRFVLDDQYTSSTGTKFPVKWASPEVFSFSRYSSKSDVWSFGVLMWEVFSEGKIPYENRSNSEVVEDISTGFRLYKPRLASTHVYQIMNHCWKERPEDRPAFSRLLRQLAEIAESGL
# [2] = target: Tyrosine-protein kinase JAK1 (Homo sapiens) (UniProt P23458); details: at 0.1 µM
# [3] = target: Tyrosine-protein kinase JAK1 (Homo sapiens) (UniProt P23458); details: at 1 µM
# [4] = target: Tyrosine-protein kinase JAK2 (Homo sapiens) (UniProt O60674); details: at 0.1 µM
# [5] = target: Tyrosine-protein kinase JAK2 (Homo sapiens) (UniProt O60674); details: at 1 µM
# [6] = target: T2, Tyrosine-protein kinase JAK3 (Homo sapiens) (UniProt P52333); details: at 0.1 µM
# T2 sequence (whole entry): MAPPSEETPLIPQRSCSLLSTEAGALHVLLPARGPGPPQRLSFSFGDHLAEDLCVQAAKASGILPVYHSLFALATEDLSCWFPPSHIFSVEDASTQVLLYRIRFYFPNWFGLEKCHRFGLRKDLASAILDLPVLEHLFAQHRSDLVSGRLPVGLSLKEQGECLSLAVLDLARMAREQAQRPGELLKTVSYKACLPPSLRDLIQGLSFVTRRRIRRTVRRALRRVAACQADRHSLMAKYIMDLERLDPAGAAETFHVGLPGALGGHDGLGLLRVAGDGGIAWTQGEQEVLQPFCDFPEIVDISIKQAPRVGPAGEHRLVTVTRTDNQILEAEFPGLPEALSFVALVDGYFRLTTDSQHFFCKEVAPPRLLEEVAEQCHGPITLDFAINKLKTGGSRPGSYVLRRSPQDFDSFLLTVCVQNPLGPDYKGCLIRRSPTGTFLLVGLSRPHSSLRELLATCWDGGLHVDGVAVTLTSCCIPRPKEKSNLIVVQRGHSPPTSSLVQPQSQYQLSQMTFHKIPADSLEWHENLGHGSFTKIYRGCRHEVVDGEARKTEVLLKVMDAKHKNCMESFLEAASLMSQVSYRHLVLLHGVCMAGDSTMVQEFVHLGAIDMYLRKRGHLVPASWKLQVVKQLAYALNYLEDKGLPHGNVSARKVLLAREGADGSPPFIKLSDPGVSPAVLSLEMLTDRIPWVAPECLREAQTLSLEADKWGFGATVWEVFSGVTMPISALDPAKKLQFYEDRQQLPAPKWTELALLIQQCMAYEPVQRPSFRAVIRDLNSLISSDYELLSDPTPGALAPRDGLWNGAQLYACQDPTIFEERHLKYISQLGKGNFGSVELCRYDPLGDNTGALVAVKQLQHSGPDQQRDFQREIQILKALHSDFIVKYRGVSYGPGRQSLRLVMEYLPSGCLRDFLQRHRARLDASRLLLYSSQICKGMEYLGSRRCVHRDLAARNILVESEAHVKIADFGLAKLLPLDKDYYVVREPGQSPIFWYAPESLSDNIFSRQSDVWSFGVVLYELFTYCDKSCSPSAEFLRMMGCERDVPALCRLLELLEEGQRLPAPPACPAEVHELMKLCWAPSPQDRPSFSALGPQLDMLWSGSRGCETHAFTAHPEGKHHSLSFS
# [7] = target: T2, Tyrosine-protein kinase JAK3 (Homo sapiens); details: at 1 µM
# [8] = target: Vascular endothelial growth factor receptor 2 (Homo sapiens) (UniProt P35968); details: at 0.1 µM
# [9] = target: Vascular endothelial growth factor receptor 2 (Homo sapiens) (UniProt P35968); details: at 1 µM
# [10] = target: Mast/stem cell growth factor receptor Kit (Homo sapiens) (UniProt P10721); details: at 0.1 µM
# [11] = target: Mast/stem cell growth factor receptor Kit (Homo sapiens) (UniProt P10721); details: at 1 µM
# [12] = system: Mast/stem cell growth factor receptor Kit (Homo sapiens), P10721 [D816V]; details: at 0.1 µM
# [13] = system: Mast/stem cell growth factor receptor Kit (Homo sapiens), P10721 [D816V]; details: at 1 µM
# [14] = system: Mast/stem cell growth factor receptor Kit (Homo sapiens), P10721 [T670I]; details: at 0.1 µM
# [15] = system: Mast/stem cell growth factor receptor Kit (Homo sapiens), P10721 [T670I]; details: at 1 µM
# [16] = system: Mast/stem cell growth factor receptor Kit (Homo sapiens), P10721 [V560G]; details: at 0.1 µM
# [17] = system: Mast/stem cell growth factor receptor Kit (Homo sapiens), P10721 [V560G]; details: at 1 µM
# [18] = target: Tyrosine-protein kinase Lck (Homo sapiens) (UniProt P06239); details: at 0.1 µM
# [19] = target: Tyrosine-protein kinase Lck (Homo sapiens) (UniProt P06239); details: at 1 µM
# [20] = target: Leukocyte tyrosine kinase receptor (Homo sapiens) (UniProt P29376); details: at 0.1 µM
# Chain of Leukocyte tyrosine kinase receptor (Homo sapiens) (P29376 whole entry): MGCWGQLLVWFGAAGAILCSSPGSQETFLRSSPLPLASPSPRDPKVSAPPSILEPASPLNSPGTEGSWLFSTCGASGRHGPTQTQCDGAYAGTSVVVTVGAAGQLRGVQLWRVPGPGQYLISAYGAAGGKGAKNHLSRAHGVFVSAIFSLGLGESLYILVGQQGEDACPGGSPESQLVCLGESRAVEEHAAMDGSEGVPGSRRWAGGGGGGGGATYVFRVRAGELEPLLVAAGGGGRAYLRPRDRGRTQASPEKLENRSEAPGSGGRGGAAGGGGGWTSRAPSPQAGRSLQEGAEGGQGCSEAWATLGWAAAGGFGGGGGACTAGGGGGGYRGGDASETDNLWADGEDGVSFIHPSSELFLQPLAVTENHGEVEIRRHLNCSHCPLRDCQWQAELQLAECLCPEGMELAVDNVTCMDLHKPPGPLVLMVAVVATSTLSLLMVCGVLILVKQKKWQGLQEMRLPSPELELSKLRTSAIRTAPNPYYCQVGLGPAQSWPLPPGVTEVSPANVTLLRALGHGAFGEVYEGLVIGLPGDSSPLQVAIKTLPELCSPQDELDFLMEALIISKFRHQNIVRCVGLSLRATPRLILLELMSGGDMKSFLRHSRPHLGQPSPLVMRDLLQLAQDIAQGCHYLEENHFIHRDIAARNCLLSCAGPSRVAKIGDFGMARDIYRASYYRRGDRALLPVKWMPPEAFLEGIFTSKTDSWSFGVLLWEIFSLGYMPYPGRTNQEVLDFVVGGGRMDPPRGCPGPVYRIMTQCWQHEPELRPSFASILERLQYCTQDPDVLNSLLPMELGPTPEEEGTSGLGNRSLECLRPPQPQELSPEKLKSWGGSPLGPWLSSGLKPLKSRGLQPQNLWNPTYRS
# Chain of Tyrosine-protein kinase JAK1 (Homo sapiens) (P23458 whole entry): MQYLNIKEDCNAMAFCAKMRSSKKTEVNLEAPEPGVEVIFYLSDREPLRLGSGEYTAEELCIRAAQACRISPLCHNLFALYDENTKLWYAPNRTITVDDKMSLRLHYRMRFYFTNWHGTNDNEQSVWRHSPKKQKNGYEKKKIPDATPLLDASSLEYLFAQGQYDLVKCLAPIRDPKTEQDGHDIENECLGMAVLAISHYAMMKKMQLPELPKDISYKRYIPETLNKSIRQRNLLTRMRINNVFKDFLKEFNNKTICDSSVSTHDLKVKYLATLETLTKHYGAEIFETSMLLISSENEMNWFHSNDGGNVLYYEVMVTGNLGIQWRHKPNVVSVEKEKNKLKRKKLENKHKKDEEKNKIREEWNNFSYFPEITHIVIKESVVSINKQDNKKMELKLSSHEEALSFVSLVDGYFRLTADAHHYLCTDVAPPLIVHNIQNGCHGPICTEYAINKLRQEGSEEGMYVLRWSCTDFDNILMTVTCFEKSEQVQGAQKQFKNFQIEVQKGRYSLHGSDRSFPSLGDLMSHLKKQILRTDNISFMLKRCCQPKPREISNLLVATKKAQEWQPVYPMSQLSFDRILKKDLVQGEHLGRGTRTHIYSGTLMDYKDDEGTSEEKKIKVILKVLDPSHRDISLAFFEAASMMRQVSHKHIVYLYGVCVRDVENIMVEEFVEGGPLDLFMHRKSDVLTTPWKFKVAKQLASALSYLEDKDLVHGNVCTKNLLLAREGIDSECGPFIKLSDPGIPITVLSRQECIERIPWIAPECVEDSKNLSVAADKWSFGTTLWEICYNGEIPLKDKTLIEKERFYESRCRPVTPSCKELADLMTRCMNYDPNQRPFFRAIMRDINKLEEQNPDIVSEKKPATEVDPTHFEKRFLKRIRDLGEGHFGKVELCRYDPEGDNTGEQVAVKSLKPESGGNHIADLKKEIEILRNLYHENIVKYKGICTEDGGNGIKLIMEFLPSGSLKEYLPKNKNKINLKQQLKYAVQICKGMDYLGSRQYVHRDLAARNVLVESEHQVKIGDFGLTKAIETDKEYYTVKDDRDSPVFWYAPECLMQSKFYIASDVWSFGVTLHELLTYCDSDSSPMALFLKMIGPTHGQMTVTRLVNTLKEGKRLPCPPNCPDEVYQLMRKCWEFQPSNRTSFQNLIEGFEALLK
# Chain of Mast/stem cell growth factor receptor Kit (Homo sapiens), P10721 [D816V] (P10721 whole entry D816V): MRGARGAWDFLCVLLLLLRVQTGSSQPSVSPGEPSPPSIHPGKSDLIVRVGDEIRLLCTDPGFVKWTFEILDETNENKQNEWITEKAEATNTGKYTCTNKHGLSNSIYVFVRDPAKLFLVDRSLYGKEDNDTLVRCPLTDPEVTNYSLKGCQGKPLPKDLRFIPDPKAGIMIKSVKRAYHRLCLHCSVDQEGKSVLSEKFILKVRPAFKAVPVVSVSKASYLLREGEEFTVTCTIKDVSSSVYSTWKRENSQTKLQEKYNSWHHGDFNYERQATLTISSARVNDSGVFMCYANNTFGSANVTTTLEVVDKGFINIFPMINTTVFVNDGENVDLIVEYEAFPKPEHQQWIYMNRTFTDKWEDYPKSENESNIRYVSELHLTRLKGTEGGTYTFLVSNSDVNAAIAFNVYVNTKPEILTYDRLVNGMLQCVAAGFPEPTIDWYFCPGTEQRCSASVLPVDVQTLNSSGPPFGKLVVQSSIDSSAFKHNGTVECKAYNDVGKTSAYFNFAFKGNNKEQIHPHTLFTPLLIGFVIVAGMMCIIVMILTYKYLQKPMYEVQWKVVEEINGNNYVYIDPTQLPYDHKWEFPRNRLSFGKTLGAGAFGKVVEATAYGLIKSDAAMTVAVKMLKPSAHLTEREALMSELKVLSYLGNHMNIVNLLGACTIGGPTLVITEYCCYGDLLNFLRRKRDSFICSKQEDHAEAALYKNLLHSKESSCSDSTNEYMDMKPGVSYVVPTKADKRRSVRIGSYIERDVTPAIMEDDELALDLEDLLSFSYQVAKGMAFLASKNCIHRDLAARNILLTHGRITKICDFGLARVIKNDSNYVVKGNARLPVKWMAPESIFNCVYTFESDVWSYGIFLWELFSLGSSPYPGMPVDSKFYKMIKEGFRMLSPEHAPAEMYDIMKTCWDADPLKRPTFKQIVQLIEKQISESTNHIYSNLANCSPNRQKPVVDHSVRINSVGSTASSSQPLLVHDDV
# Chain of Vascular endothelial growth factor receptor 2 (Homo sapiens) (P35968 whole entry): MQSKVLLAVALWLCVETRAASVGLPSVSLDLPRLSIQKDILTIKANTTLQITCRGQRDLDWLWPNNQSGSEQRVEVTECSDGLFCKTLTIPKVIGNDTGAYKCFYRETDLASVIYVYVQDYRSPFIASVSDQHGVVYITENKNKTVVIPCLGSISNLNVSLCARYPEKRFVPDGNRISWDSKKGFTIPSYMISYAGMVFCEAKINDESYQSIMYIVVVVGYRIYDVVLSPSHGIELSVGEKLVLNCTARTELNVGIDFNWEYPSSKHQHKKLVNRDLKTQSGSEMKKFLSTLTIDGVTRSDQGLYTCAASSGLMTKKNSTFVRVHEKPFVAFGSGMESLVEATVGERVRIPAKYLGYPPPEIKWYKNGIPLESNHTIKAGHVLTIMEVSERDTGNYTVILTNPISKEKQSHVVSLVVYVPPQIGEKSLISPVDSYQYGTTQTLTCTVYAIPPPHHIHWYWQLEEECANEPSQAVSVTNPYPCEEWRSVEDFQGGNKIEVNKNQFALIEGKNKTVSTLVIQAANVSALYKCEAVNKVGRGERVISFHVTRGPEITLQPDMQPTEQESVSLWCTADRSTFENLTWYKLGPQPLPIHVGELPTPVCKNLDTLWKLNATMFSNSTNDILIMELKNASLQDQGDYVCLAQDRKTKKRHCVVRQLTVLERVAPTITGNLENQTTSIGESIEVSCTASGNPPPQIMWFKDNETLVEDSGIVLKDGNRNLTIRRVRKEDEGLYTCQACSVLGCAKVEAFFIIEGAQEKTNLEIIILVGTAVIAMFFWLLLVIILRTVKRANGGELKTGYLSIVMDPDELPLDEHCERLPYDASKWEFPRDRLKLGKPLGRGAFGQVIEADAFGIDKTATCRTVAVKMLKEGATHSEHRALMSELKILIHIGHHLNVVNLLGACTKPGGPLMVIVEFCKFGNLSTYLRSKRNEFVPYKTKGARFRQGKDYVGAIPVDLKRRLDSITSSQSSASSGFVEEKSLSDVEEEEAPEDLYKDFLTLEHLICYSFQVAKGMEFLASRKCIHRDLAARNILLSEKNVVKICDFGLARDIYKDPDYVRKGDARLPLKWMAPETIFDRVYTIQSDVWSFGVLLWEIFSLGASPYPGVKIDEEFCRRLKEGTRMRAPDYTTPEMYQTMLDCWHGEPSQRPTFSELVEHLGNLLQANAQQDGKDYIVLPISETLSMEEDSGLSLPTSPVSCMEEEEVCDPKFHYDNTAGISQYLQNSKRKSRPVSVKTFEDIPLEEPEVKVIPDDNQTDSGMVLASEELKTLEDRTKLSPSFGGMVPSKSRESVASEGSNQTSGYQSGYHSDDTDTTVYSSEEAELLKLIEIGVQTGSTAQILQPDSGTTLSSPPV
# Chain of Mast/stem cell growth factor receptor Kit (Homo sapiens), P10721 [T670I] (P10721 whole entry T670I): as the sequence (P10721 whole entry D816V) above, with T670I, V816D counted along it
# Chain of Mast/stem cell growth factor receptor Kit (Homo sapiens) (P10721 whole entry): as the sequence (P10721 whole entry D816V) above, with V816D counted along it
# Chain of Mast/stem cell growth factor receptor Kit (Homo sapiens), P10721 [V560G] (P10721 whole entry V560G): as the sequence (P10721 whole entry D816V) above, with V560G, V816D counted along it
# Chain of Tyrosine-protein kinase Lck (Homo sapiens) (P06239 2-509 limits assumed): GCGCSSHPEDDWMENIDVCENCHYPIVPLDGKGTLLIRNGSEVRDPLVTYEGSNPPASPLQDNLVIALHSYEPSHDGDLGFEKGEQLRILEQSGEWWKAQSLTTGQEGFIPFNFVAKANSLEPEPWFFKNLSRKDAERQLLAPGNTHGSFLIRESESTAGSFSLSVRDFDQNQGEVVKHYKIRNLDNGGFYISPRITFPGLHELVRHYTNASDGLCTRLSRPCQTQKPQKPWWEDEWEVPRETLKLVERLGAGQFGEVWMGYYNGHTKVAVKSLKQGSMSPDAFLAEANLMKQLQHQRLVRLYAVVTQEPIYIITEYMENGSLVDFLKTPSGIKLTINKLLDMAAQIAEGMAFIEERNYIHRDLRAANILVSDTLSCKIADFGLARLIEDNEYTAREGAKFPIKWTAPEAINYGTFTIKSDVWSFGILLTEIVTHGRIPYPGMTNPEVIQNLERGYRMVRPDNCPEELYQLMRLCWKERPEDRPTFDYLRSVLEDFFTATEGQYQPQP
Compound,inhibition [1] [%],inhibition [2] [%],inhibition [3] [%],inhibition [4] [%],inhibition [5] [%],inhibition [6] [%],inhibition [7] [%],inhibition [8] [%],inhibition [9] [%],inhibition [10] [%],inhibition [11] [%],inhibition [12] [%],inhibition [13] [%],inhibition [14] [%],inhibition [15] [%],inhibition [16] [%],inhibition [17] [%],inhibition [18] [%],inhibition [19] [%],inhibition [20] [%]
NS(=O)(=O)c1ccc(N/N=C2\C(=O)Nc3ccc(C(=O)NCCCn4ccnc4)cc32)cc1,3.12,5.06,23.8,0.1,4.95,-2,18.8,8.51,34.1,4.8,9.5,6.28,9.36,3.5,5.57,-1.18,1.2,1.53,7.02,5.17
COc1cc(N2CCN(C(C)C)CC2)ccc1Nc1nc(Nc2ccc(F)cc2C(=O)NC[C@@H](O)CO)c2cc[nH]c2n1,-1.4,3.78,12.3,0.29,1.56,-5.03,-8.11,5.49,8.49,4.46,6.9,4.14,7.71,3.52,4.77,-2.07,-1.61,-1.06,-2.81,55.2
Fc1ccc(-c2ncn(CCCN3CCOCC3)c2-c2ccncc2)cc1,1.2,1.72,-1.2,-0.43,0.65,0.1,1.07,-0.88,1,-3.23,-0.81,0.65,-1.66,-0.29,-2.16,2.57,0.03,0.17,3.45,0.08
NS(=O)(=O)c1ccc(N/N=C2\C(=O)Nc3ccc(-c4cnco4)cc32)cc1,-0.93,1.96,6.12,0.38,5.7,-4.76,24.1,6.94,39.1,5.83,42.2,0.65,5.47,1.64,10.7,0.82,3.19,-1.05,4.4,1.24
O=C1NC(=O)C(c2cccc(Cl)c2)=C1Nc1ccc(Cl)c(C(=O)O)c1,0.9,4.75,13.7,0.64,0.7,-0.9,9.29,6.04,23.5,6.54,5.28,1.8,5.8,2.83,4.22,1,6.94,1.82,0.84,2.51
C/C(Nc1ccc(S(N)(=O)=O)cc1)=C1/C(=O)Nc2ccccc21,4.72,-6.57,-1.09,-0.57,0.27,-0.45,6.44,9.11,44.5,38.4,90.9,-0.26,-1.16,21,82.5,3.94,22.4,-1.24,4.22,1.12
Fc1ccc(-c2ncn(C3CCNCC3)c2-c2ccnc(Oc3ccc(F)c(F)c3)n2)cc1,-2.62,3.04,7.49,1.1,0.69,-5.49,-1.81,6.78,11.5,1.92,5.24,5.58,2.5,1.57,1.83,-1.36,0.87,-1.59,-1.94,2.84
CN(c1ccc(NC(=O)Nc2c(Cl)cccc2Cl)cc1)c1ccnc(Nc2cccc(CS(C)(=O)=O)c2)n1,71.1,8.34,19.7,2.35,20.7,0.53,2.77,24.6,56.3,88.5,95.9,-0.59,2.33,12.3,35.9,71.3,81.5,45.5,61.2,0.54
CS(=O)(=O)CCNCc1cc(-c2cc3c(Nc4ccc(OCc5cccc(F)c5)c(Cl)c4)ncnc3s2)cs1,3.04,-1.42,3.76,2.28,5.69,-2.63,-0.49,6.12,8.97,7.21,8.47,2.03,6.26,2.2,5.07,-1.18,0.47,2.76,4.18,6.05
COc1cc(C)c(N(C)C(=O)CN(C)C)cc1Nc1nc(Nc2cccc(F)c2C(N)=O)c2cc[nH]c2n1,-1.94,3.43,-5.28,0.96,1.71,-3.43,-3.47,1.87,1.78,0.03,-0.73,-0.92,0.99,-0.51,-1.63,-1.08,-3.38,-3.07,-1.56,11.7
COc1cccc(-n2cnc3c(N/N=C/c4ccncc4)ncnc32)c1,-1.27,4.44,16.3,0.27,0.37,-2.48,-2.19,-0.11,11.2,33.4,83.4,0.1,3.79,-2.23,6.36,3.15,18.8,3.69,29.3,-1.69
